S aureus helic – inhibitors of S. aureus replicative helicase, primary screen, biochemical, fluorescence unwinding readout; inhibition, % (no concentration beside the values); 0.05% of 120,000 active; AID 485395, 2010; purified S. aureus helicase, fluorescence unwinding assay; replicative DNA helicase (DnaC/DnaB), Staphylococcus aureus; in the data active means inhibition above about 25%, passing the limit was not always enough;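 further: 0% = mean of negative control wells and 100% = mean of positive control wells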
Sa growth 42C – S. aureus growth inhibition at 42 and 30 °C, primary screen, LtaS inhibitor project, RN4220, two temperatures. OD600, 20 h, 42 °C; stronger effect = lower value. relative growth, % (no concentration beside the values). 0.53% of 170,000 active;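 active means relative growth at most 50% at the other temperature and 20+ points below 30 °C, or under 10% at both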
Numbers without * were called inactive; . = no result shown. The sample as a whole holds a higher share of hits than the screen did.

SMILES | S aureus helic | Sa growth 42C
N#C/C(=C/c1ccc(-c2cc(C(=O)O)ccc2Cl)o1)C(=O)NCCc1c[nH]c2ccccc12 | 20.0 | 9.7*
CSc1nnc(-c2ccc(C(C)(C)C)cc2)n1Cc1ccco1 | . | 85.5
Cc1ccc2oc(-c3ccccc3)cc(=NCCN(C)C)c2c1 | 37.0 | 112.1
C=CCN1C(=O)/C(=C2\SC(N)=NC2=O)c2ccccc21 | -9.0 | 142.0
CCOC(=O)c1c(-c2ccccc2)oc2ccc(OCC(O)CN3CCOCC3)cc12 (stereo not given) | -3.0 | 59.0
Cc1nc(-c2c[nH]c(C(=O)O)c2)cs1 | 49.0* | 70.6
Cc1cc(=S)nc(C(C)C)[nH]1 | -6.0 | 27.7*
N/C(=N\O)c1c(O)c2ccccc2[nH]c1=O | 7.0 | 99.9
C[C@@H](O)[C@H]1C(=O)N2C(C(=O)O)=C(S[C@@H]3CN[C@H](C(=O)N(C)C)C3)[C@H](C)[C@H]12 | . | -0.5*
S=C(NCCSc1ccc(Cl)cc1)Nc1cccc(Cl)c1 | 12.0 | 2.1
N#Cc1ccsc1NC(=O)/C=C/c1ccccc1 | -19.0 | .
CC(=O)Nc1ccc(S(=O)(=O)Nc2ccc([N+](=O)[O-])cc2)cc1 | . | 77.0
Clc1cccc(Cl)c1OCCCn1ccnc1 | -19.0 | 102.8
CCOc1ccc(S(=O)(=O)N2CCC(C(=O)N/N=C/c3ccc(-c4ccc(F)cc4)o3)CC2)cc1 | -4.0 | 96.2
CN1CCC(N(C)Cc2csc(-c3ccc(Cl)cc3)n2)CC1 | -17.0 | -0.3*
CC(Sc1nc2c(cnn2-c2ccc(Cl)cc2)c(=O)[nH]1)c1ccccc1 (stereo not given) | -17.0 | 94.0
CCOc1ccc(NC(=S)NCCCn2ccnc2)cc1 | 5.0 | 97.1
CN(C)CCc1cc2c(c3c1ccc1ccccc13)OCO2 | 45.0* | 109.5
CN(C)S(=O)(=O)c1ccc(=S)[nH]c1 | 10.0 | 37.7*
Cc1cc(Nc2ccc(Cl)cc2C)nc(-n2nc(C)cc2C)n1 | . | 18.0
O=C(/C=C/C(=O)c1ccccc1)c1ccccc1 | 32.0 | -0.4*
COc1ccc(C(c2c(C)[nH]c3ccccc23)N2CCCC2)cc1 (stereo not given) | 21.0 | .
Cc1ccc(NC(=O)COC(=O)c2ccc3c(=O)[nH]c(CN4CCOCC4)nc3c2)cc1C | -8.0 | 73.0
CC(C)c1ccc(C2C=C(c3ccccc3)Nc3ncnn32)cc1 (stereo not given) | -5.0 | 84.5
O=C(c1ccc(COc2ccccc2Br)cc1)N1CCc2ccccc2C1 | 0.0 | 109.0
SMILES | S aureus helic | Sa growth 42C
O=S(=O)(c1ccccc1)N(c1cccnc1)S(=O)(=O)c1ccccc1 | 5.0 | 128.0
CCOC(=O)c1c(-c2ccccc2)csc1N | -12.0 | 102.5
CN(C)c1ccc(C(c2cc3c(cc2O)OCO3)N2CCCCC2)cc1 (stereo not given) | 6.0 | 0.9*
CCN(CC)C(=O)Oc1ccccc1 | 9.0 | 113.6
CNCC(=O)N1CCOCC1 | 8.0 | 101.5
COc1ccc(OCC2CCCNC2)cc1 (stereo not given) | 2.0 | 111.1
CCNC(=O)C1CCN(c2nn3cc(-c4ccc(F)cc4)nc3s2)CC1 | -4.0 | 85.6
CC(C)(C)c1ccc(Cn2c(N)nc3ccccc32)cc1 | 10.0 | 6.3*
Cc1cccc(CS(=O)(=O)c2ncc(Cl)c(C(=O)NCc3ccccc3)n2)c1 | . | 1.6*
Cc1[nH]n2c(=O)cc(-c3ccccc3)nc2c1-c1ccccc1 | -13.0 | 0.0*
Cc1ccc2c(c1)c1c3n2CCN=C3CCC1 | 16.0 | 93.1
COc1ccc(C(c2cc3c(cc2O)OCO3)N2CCOCC2)cc1 (stereo not given) | 7.0 | 1.8*
Cc1nc(-c2ccc3ccccc3c2)cs1 | -23.0 | .
COc1ccccc1NC(=O)CC(O)(C(F)(F)F)C(F)(F)F | 20.0 | 101.8
Nc1nc(SC#CC(F)(F)F)ns1 | 7.0 | -0.6*
COC(=O)c1ccc(C(c2cc3c(cc2O)OCO3)N2CCN(c3ccccc3)CC2)cc1 (stereo not given) | 9.0 | -0.2*
O=C(CSc1ccccc1Cl)N1CCCC1 | -20.0 | 99.0
COc1ccccc1/C=N/OCC(=O)N(C)c1ccccc1 | 3.0 | 88.4
O=C1c2ccccc2-c2onc3c(N4CCCCC4)cc(N4CCCCC4)c1c23 | 6.0 | 95.6
c1cc2c(cc1C1CCCCC1)c1c3n2CCN=C3CCC1 | 1.0 | -2.0*
O=C(O)/C=C/C(=O)c1ccccc1 | 5.0 | 124.2
CCCc1nc2ccccc2n1CC(=O)Nc1ccc(OC)cc1OC | -19.0 | 114.8
COc1ccc(-c2nc(N)sc2-c2ccccc2)cc1 | 16.0 | .

Screens: PubChem BioAssay, ICCB-Longwood Screening Facility, Harvard Medical School
